SMN2 splice up – enhancers of SMN2 splice variant expression | HEK293 SMN2-luciferase splicing reporter, luminescence, 30-36 h | Potency, µM (highest dose often 46.1 µM), usual class: activators | 2.8% of 210,000 active; also: nearly all actives have a fitted effect of over 55% in size
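HEK293 cells carry an SMN2 […]–luciferase reporter in which exon 7 inclusion puts luciferase in frame. Cells were plated 10-12 h before compound addition, then incubated 30-36 h at 37C. ONE-Glo luminescence was read; sodium butyrate at 4.5 mM final served as control.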
NPC1 prom act – NPC1 promoter activation | Huh7 NPC1 promoter luciferase reporter, 24 h | Potency, µM (doses to about 9.22 µM), most hits filed as activators | 2.4% of 320,000 active | AID 485313; also: nearly all actives have a fitted effect of over 60% in size
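NPC1 promoter–luciferase Huh7 cells; 24 h compound; luminescence.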
ELG1 genotoxic – genotoxicity induction in ELG1-luciferase HEK293T cells. HEK293T ELG1-luciferase reporter, luminescence, 16 h. AID 504466. Potency, µM (highest dose often 46 µM), hits mostly activators. 1.3% of 330,000 active; also: nearly all actives have a fitted effect of over 60% in size
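ELG1-luciferase HEK293T cells, 2,000/well; compound pinned in; 16 hr, 37 °C, 5% CO2; ONE-Glo, 30 min RT; luminescence on CCD imager.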
FLuc counter – counter-screen for miR-21 project: firefly luciferase inhibitors or activators; purified FLuc, Km substrates, luminescence inhibition; Potency, µM (top dose mostly 57.5 µM), most hits filed as inhibitors; 6.9% of 360,000 active; AID 588342; also: nearly all actives have a fitted effect of over 55% in size
Target sequence (P08659 whole entry, looked up): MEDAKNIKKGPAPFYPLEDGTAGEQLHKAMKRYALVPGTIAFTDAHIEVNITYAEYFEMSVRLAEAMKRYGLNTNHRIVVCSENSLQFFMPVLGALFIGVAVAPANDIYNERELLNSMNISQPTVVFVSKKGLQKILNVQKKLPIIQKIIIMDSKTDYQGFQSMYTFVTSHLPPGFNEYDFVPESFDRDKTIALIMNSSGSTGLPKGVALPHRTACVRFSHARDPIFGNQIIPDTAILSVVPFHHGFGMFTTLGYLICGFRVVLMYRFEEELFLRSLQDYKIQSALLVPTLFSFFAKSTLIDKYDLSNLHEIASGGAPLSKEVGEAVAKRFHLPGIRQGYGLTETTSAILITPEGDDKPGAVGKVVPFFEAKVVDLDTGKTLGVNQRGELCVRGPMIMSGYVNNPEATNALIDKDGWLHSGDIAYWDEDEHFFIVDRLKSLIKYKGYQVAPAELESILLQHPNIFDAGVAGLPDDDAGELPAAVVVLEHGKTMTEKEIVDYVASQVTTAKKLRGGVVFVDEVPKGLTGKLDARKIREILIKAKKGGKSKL
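Biochemical qHTS of compounds, final roughly 60 µM downward over six points, against 10 nM purified firefly luciferase using Km concentrations of substrates (10 uM D-luciferin, 10 uM ATP) in Tris acetate pH 7.5 buffer; luminescence output.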
uPA generation – inhibitors of cell surface uPA generation | cell surface uPA generation assay, qHTS | Potency, µM (series often up to 38.3 µM), actives largely listed as inhibitors | 0.31% of 330,000 active | AID 540303; active = well fitted inhibition curve with a large enough effect; inconclusive = small, poorly fitted or top-dose-only effect; inactive = no such curve, though single readings can be large or run the other way; tested in mouse RAW 264.7 cells; also: nearly all actives have a fitted effect of over 55% in size
Rab9 promoter act – activators of Rab9 promoter; Huh7 Rab9 promoter-luciferase reporter, luminescence, 24 h; 2.8% of 320,000 active; Potency, µM (titrated, usually from 9.22 µM), actives largely listed as activators; also: nearly all actives have a fitted effect of over 60% in size
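Using Huh7 cells stably transfected with Rab9 promoter–luciferase, compounds were incubated 24 h at 37 °C, 5% CO2; luciferase luminescence was read 10 min after reagent addition.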
Hits are given with their value; 0 = inactive; ? = inconclusive; - = no result shown; [ ] = remark or other dose. This is a sample that favours compounds with a hit; in the whole collection about 7.3% have one here. Unless noted, calls follow the shape of the dose curve; as a rule, active = well fitted curve in the direction sought with a large enough effect; inconclusive = small, poorly fitted or top-dose-only effect, or another doubt; inactive = no such curve, though single readings can be large; an effect the other way counts as inactive or inconclusive.

SMILES	SMN2 splice up	NPC1 prom act	ELG1 genotoxic	FLuc counter	uPA generation	Rab9 promoter act
COc1ccccc1-c1ccc(SCc2ccc(C)cc2)nn1	0	0	0	15.1µM	0	0
COc1cccc(/C=N/NC(=O)CNC(=O)CCc2ccccc2)c1O	-	0	?	9.5µM	?	0
Cc1cccc(NC(=O)Cn2c(=O)nc(-c3ccccc3)c3ccccc32)c1C	-	-	-	0	-	-
CCOC(=O)C1=C(C)NC(C)=C(C(=O)OCC)C1c1c(F)c(F)c(F)c(F)c1F	-	0	-	-	-	0
N#Cc1ccccc1OCCN1C(=O)c2ccccc2C1=O	-	0	13µM	?	0	0
Cc1ccc(N=Nc2c(N)nn(-c3ccccc3)c2N)cc1	10µM	?	?	6.01µM	0	?
COc1ccc2c(c1)c1c(c(=O)n(-c3ccccc3C)c(=O)n1Cc1cccc(C(F)(F)F)c1)n2C	-	-	-	0	-	-
Cc1ccc(C(=O)Nc2ccc(Cl)c(-c3nc4ncccc4o3)c2)c(C)c1	?	-	-	2.69µM	-	-
CC(C)C(=O)c1cc2c(cc1NC(=O)c1ccccc1)OCCO2	0	0	0	0	-	0
CCOC(=O)/C(C#N)=C\c1ccc(OC)c(OC)c1	0	0	0	0	0	0
CC(C)OC(=O)CC(=O)CSc1nc2c(cc1C#N)CCCCCC2	0	0	0	?	0	0
COc1ccc(NC(=O)c2cc([N+](=O)[O-])ccc2O)cc1	-	0.002µM	?	0.13µM	?	0.0003µM
O=c1c2ccccc2nc(N/N=C/c2c(O)ccc3ccccc23)n1O	0	0	0	1.9µM	0	0
COC(=O)CSc1nnc(-c2ccc(NS(=O)(=O)c3ccccc3)cc2)o1	0	0	0	0	0	0
COc1ccc2c(c1OC)C(=O)N(c1cccc(C(F)(F)F)c1)C2	13µM	?	?	5.4µM	?	4.5µM
O=C(c1cccs1)c1ccc(-c2cccs2)s1	?	?	?	0.3µM	0	0.5µM
Cc1c(C(=O)OCCOc2ccccc2)[nH]c2c1C(=O)CC(c1ccccc1Cl)C2 (configuration not stated)	0	-	-	0	-	-
CCOC(=O)Nc1nc2ccccc2s1	?	3.16µM	3.66µM	6.75µM	0	3.55µM
CCOc1ccc(N2CC(NC(=O)Cc3ccccc3)CC2=O)cc1 (configuration not stated)	-	-	-	0	-	-
COc1ccccc1C(=O)NCC(=O)N/N=C/c1ccc2c(c1)OCO2	-	0	0	17µM	0	0
CC(=O)Nc1ccccc1C(=O)C(=O)Nc1cccc(Br)c1	0	?	0	0	0	2.5µM
Oc1ccc(/C=N/Nc2ccc(C(F)(F)F)cn2)cc1	16µM	?	?	17µM	0	3.5µM
COc1ccc(OCC(=O)N2CCC(n3nccc3NC(=O)C3CC3)CC2)cc1	-	0	0	0	0	0
Cc1ccc2nc(/C(C#N)=C\c3ccc(N4CCOCC4)o3)[nH]c2c1	4µM	2.2µM	?	0.43µM	0	1.8µM
CCN(CC)S(=O)(=O)c1ccc2c(c1)N(CC(=O)Nc1ccc(F)cc1F)C(=O)C1CCCN21 (configuration not stated)	-	-	-	0	-	-
SMILES	SMN2 splice up	NPC1 prom act	ELG1 genotoxic	FLuc counter	uPA generation	Rab9 promoter act
CCOc1ccc(Nc2nn(-c3ccc(OC(F)(F)F)cc3)nc2C(C)=O)cc1	0	-	-	0	-	-
CC(C)(C)C1CCC(OC(=O)CN2CCCCC2)CC1 (configuration not stated)	-	0	0	19µM	0	0
Cc1ccc(C(=O)Nc2ccc(C(=O)N/N=C/c3c[nH]c4ccccc34)cc2)cc1	0	0	0	?	0	0
Cc1nn(C)c2c1c(C(F)(F)F)cc(=O)n2CC(=O)N1CCC(C)CC1	-	-	-	0	-	-
O=c1c2ccccc2n(Cc2cccc(F)c2)c(=O)n1Cc1ccccc1Cl	0	-	-	0	-	-
O=C(Oc1ccc(Br)cc1)c1cncc(Br)c1	0	0	0	4.78µM	0	0
COc1ccc(CNC(=O)Cn2c(=O)oc3cc(S(=O)(=O)NCc4ccccc4)ccc32)cc1	-	-	-	0	-	-
COc1ccc2c(Sc3ccc(Cl)cc3)c(C(=O)NCCCN3CCCCC3)[nH]c2c1	-	-	-	0	-	-
COc1cc(NC(=O)O[C@@H]2C(=O)c3cc(Br)ccc3O[C@H]2c2ccc3c(c2)OCO3)cc(OC)c1OC	0	-	-	-	-	-
Cc1cc(F)ccc1NCc1ccccc1-c1nnc(-c2ccccc2Cl)o1	0	-	-	?	-	-
COC(=O)c1ccccc1N=Nc1c(N)[nH][nH]c1=O	-	0	0	11µM	0	0
CC(C)Cc1nn2c(=O)cc(COC(=O)c3ccccc3NC(=O)c3ccccc3)nc2s1	-	-	-	0	-	-
O=C(NC(=S)Nc1ncc(Br)cc1Br)c1ccccc1	-	?	?	21.3µM	0	0
CCc1c(C(=O)Nc2ccc(C)c(C)c2)[nH]c(C)c1C(C)=O	-	?	?	15.1µM	0	3.16µM
Cc1cc(C(=O)CSc2nnc(-c3ccc4c(c3)OCO4)o2)c(C)n1-c1ccc(F)cc1	0	0	0	0	0	0
O=C1OC(c2ccc3c(c2)OCO3)=N/C1=C\c1ccc(C(=O)O)cc1	-	0	0	0.135µM	0	0
COc1cc2c(cc1NC(=O)CCC(=O)O)oc1ccccc12	-	0	0	?	0	0
CCOC(=O)c1cc(-c2cc3ccccc3o2)n[nH]1	0	0	0	19µM	0	0
C=CCn1c(O)c(N=NC(=O)CNC(=O)c2ccco2)c2ccccc21	0	0	0	0	10µM	0
O=C(O)c1cccc(NC(=O)c2cc3cc(Br)cc(Br)c3oc2=O)c1	0	-	-	12µM	-	-
Cc1ccc(C)c(NC(=O)c2ccc3c(=O)n4c(nc3c2)CCC4)c1	-	?	0	15µM	?	?
N#C/C(=C/c1ccc(N2CCCCCC2)o1)c1ccc(Cl)cc1	0	0	?	9.5µM	-	4µM
CCOC(=O)c1cccc(NC(=O)CCn2c(-c3ccc(F)cc3)cc(C(=O)OCC)c2C)c1	-	-	-	0	-	-
CC(C)c1ccc(OCC(=O)Nc2cc(-c3ccccc3)no2)cc1	0	-	-	0	-	-
O=C1/C(=C/c2cccnc2)SC(=S)N1CCc1ccccc1	-	0	?	10.7µM	0	0
SMILES	SMN2 splice up	NPC1 prom act	ELG1 genotoxic	FLuc counter	uPA generation	Rab9 promoter act
Cc1ccc(NC(=O)Nc2ccc3nc(N4CCN(C)CC4)cc(C)c3c2)cc1C	-	-	-	0	-	-
CCCSc1nnc(-c2c[nH]c3ccccc23)n1C	0	0	?	15.1µM	0	0
CC(C)=CC(=O)Nc1ccc(OCc2ccccc2)cc1	0	?	?	13.5µM	0	?
CN(CC1CCOCC1)C(=O)CC1C(=O)NCCN1Cc1cccc(C(F)(F)F)c1 (configuration not stated)	-	0	0	0	0	0
COc1cccc(/C=C2\SC(N3CCC(C)CC3)=NC2=O)c1OC	-	0	0	16.9µM	0	0
O=C(Nc1ccccc1Cl)c1ccccc1Cl	0	0	0	0	0	0
CCOc1cnc(-c2c(-c3c(F)cccc3Cl)noc2C)o1	0	0	0	0	0	0
